# Compound activity from PubChem BioAssay.
# The entries come from a sample that favours hits as a whole.
# ClpP mod – qHTS Assay for Activators of ClpP | Potency, µM (series often up to 57.5 µM) | 1.9% of 340,000 active | purified B. subtilis ClpP, FRET peptide cleavage, 20 min; active = well fitted falling curve with a large enough effect; inconclusive = small, poorly fitted or top-dose-only effect; inactive = no such curve, though single readings can be large or run the other way; note: the source files actives as falling curves though it sought activators and does not explain the sign; nearly all actives have a fitted effect of over 65% in size
# Target sequence (P80244 whole entry, looked up): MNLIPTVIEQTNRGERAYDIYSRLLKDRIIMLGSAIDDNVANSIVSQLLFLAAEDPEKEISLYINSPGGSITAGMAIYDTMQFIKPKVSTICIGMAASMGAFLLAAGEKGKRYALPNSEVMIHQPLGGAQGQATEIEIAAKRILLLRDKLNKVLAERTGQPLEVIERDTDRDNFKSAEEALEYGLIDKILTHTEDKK
#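 ClpP 10 microg/mL final, pH 8 Tris/KCl buffer with BSA, glycerol, Tween-20; compound pinned in; FRET-FV substrate; RT 20 min; Ex320/Em430; ΔFRET vs ADEP 5.8 microM, DMSO, no enzyme.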
# Mm-Cpn inhibitor – inhibitors of Methanococcus maripaludis chaperonin TRiC (MmCpn) | purified Mm-Cpn ATPase, ADP Transcreener TR-FRET | 0.031% of 330,000 active | Potency, µM (highest dose often 76.9 µM), most hits filed as inhibitors; note: nearly all actives have a fitted effect of over 80% in size
#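 Purified archaeal Mm-CPN (25nM final) preincubated 10 min at 37degC with compound, then 10uM ATP for 30 min at 37degC; ADP measured by HTRF Transcreener TR-FRET; buffer 30 mM TRIS pH 7.4, 100mM KCl, 5mM MgCl2, 1mM DTT.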
# a7 integrin act – integrin-mediated muscular dystrophy alleviation activation; alpha7betagal myoblasts, beta-gal FDG fluorescence, 48 h; Potency, µM (top dose mostly 38.3 µM), usual class: activators; 0.064% of 350,000 active; AID 624291; note: nearly all actives have a fitted effect of over 60% in size
#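 alpha7betagal+/- myoblasts (passage 13, 250/well) treated 48 h at 37C with compounds at 1:260 dilution of DMSO stock. Lysed, then beta-galactosidase activity read as FDG fluorescence (ex 480/em 540) after 30 min, with pre-read for autofluorescence.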
# USP2a inh – inhibitors of human ubiquitin-specific protease USP2a; USP2 core, Ub-CHOP2 coupled fluorogenic reporter, 485/531; Potency, µM (doses to about 38.3 µM), most hits filed as inhibitors; 0.01% of 330,000 active; AID 463254
#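 Cell-free coupled assay: 10nM USP2 core preincubated 30min RT with compound in Tris-HCl pH 8.0/CaCl2/CHAPS buffer, then 25nM Ub-CHOP2 and 25nM reporter substrate; fluorescence (Ex 485/Em 531) read after 60min RT, normalized to NEM inhibition, concentration-response curves fitted.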
# Eya2 phos inh – inhibitors of human Eya2 phosphatase activity; Potency, µM (titrated, usually from 76.9 µM), actives largely listed as inhibitors; O00167; 0.006% of 330,000 active; recombinant Eya2, OMFP fluorescence dephosphorylation (OMFP is methylfluorescein phosphate); AID 488837
# Target sequence (O00167 whole entry, looked up): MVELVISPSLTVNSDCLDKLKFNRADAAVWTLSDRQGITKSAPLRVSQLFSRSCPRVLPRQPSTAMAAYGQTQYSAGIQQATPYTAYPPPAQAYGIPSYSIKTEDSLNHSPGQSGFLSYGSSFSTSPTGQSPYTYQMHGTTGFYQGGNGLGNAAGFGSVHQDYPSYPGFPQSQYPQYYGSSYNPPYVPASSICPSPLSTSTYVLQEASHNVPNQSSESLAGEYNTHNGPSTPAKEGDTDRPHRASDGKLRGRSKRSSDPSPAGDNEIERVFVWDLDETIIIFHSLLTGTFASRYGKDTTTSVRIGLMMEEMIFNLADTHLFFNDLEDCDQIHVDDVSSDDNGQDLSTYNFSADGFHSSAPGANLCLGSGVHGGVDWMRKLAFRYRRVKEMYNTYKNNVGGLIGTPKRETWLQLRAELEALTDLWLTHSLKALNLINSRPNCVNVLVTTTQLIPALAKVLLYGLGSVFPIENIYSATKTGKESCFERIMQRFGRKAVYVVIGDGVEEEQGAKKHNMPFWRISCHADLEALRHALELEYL
#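 Eya2 protein (added as 0.2 uM solution) was preincubated with compound for 10 min at ambient temperature in 50 mM HEPES pH 7.5, 50 mM NaCl, 5 uM MgCl2, 0.05% BSA, 1 mM DTT. OMFP (added at 50 uM) then reacted 10 min; fluorescence read at 485/525 nm.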
# p53 reactivation – restores transcriptional activity of mutant p53 | AID 504706 | 0.063% of 320,000 active | H1299 p53-A138V BP100-luciferase reporter, luminescence, 24 h | Potency, µM (titrated, usually from 92.2 µM), actives largely listed as activators; note: nearly all actives have a fitted effect of over 45% in size
#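 H1299 (p53-null), stable ts p53-A138V + BP100-Luc; 1000 cells/well, Opti-MEM/10% FBS; cpd 4 pt, 1:5; 24 h, 37 deg C, 5% CO2; detection reagent 10 min RT; luminescence.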
# A number is an active result; n = inactive; u = inconclusive; x = not tested or not shown; ! = not active in a repeat. Unless noted, calls come from the whole dose curve; as a rule, active = well fitted curve in the direction sought with a large enough effect; inconclusive = small, poorly fitted or top-dose-only effect, or another doubt; inactive = no such curve, though single readings can be large; an effect the other way counts as inactive or inconclusive.
SMILES,ClpP mod,Mm-Cpn inhibitor,a7 integrin act,USP2a inh,Eya2 phos inh,p53 reactivation
CCOc1ccc(NC(=O)CC2C(=O)N(c3ccc(Cl)cc3)C(=O)N2Cc2cccs2)cc1 (centres undefined),n,x,x,x,x,x
COc1ccc(-c2c(NC(=O)C(C)C)n(C)c3ccccc3c2=O)cc1,28µM,n,n,n,n,n
CCCN(CCC)c1nc(N)nc(C#N)n1,n,x,x,x,x,x
CC(C)C(=O)Nc1nc(-c2ccc(S(=O)(=O)N3CCOCC3)cc2)cs1,31.6µM,n,n,n,n,n
COc1cc(/C=C/c2ccc3ccccc3n2)cc(OC)c1OC,n,x,x,x,x,x
O=[N+]([O-])c1cc(C=NN2CCCCCC2)ccc1Cl,28.2µM,x,n,x,x,x
CCOC(=O)COc1ccc(C)cc1C(=O)c1ccn2nc(-c3ccc(Cl)cc3)cc2n1,n,x,x,x,x,x
CCC(=NCc1ccccc1)C1=C(O)C(C(=O)OC)C(C)(C)CC1=O (centres undefined),3.2µM,n,n,n,n,n
Nc1nc2[nH]cc(CCc3ccc(C(=O)N[C@@H](CCC(=O)O)C(=O)O)cc3)c2c(=O)[nH]1,n,x,x,x,x,x
C=CCn1c(SCCC(=O)O)nnc1-c1cccs1,28.2µM,n,n,n,n,n
Cn1ncc2c(NCc3ccco3)ncnc21,n,x,x,x,x,x
COC(=O)c1[nH]c2ccc(C)cc2c1NC(=O)CCN1CCN(Cc2ccc3c(c2)OCO3)CC1,20µM,n,n,n,n,n
O=C(CCc1ccccc1)c1nnc(-c2ccccc2)o1,x,n,10µM,n,n,n
CCOC(=O)c1ccc(NC(=O)C2=C(C)C(=O)OC23CCN(C(C)C)CC3)cc1,n,x,x,x,x,x
C=CCNc1nc(NCCOc2ccccc2Cl)c2sc(-c3ccccc3)cc2n1,28.2µM,x,x,x,x,x
COc1cc2c(cc1OC)-c1cc(NCc3ccccn3)nc(=O)n1CC2,28µM,n,n,n,n,n
CCOC(=O)c1c(C2COc3ccccc3O2)csc1N (centres undefined),n,n,n,n,n,n
CCCn1c(N)c(N(CCOC)C(=O)c2cccc(S(=O)(=O)N3CCCc4ccccc43)c2)c(=O)[nH]c1=O,32µM,n,n,n,n,n
COc1ccc2nc(SCc3ccccc3C)nc(C)c2c1,7.08µM,n,n,n,n,u
CC[N+]1(CC(=O)c2cccs2)CCCCC1,n,x,x,x,x,x
Fc1ccc(Nc2c(-c3ccco3)nc3ccccn23)cc1,28.2µM!,n,n,n,n,x
COc1ccc(COCC(O)CN2CCc3ccccc3C2)cc1OC (centres undefined),28µM,n,n,n,n,n
Cc1cc(NCCCN(C)C)n2nc(-c3cccs3)cc2n1,28.2µM,n,n,n,n,n
O=C(Cn1c(-c2cccs2)cc2cc(Cl)ccc21)NCc1ccccc1,28.2µM,x,x,x,x,x
Cn1c(C(c2cc3ccccc3n2C)c2cc3ccccc3n2C)cc2ccccc21,n,x,x,x,x,x
SMILES,ClpP mod,Mm-Cpn inhibitor,a7 integrin act,USP2a inh,Eya2 phos inh,p53 reactivation
Cc1ccc(C)c(Nc2nc3c(S(=O)(=O)c4ccc(C(C)C)cc4)nnn3c3ccsc23)c1,35.5µM,x,x,x,x,x
Cc1ccccc1-n1c(CSC(=N)N)nc2ccccc2c1=O,11.2µM,n,n,n,n,n
Clc1cncc(Cl)c1NNc1c2ccccc2nc2ccccc12,28.2µM,n,n,n,n,n
COc1ccccc1/C=C1\C=Cc2ccccc21,n,x,x,x,x,x
CC(=O)Nc1ccc(CCNC(=O)c2ccc3ccccc3c2O)cc1,25.1µM,x,n,x,x,x
COC(=O)c1sc2ncccc2c1OCc1c(Cl)cccc1Cl,n,n,n,n,n,n
CCCN1CNc2c(c(=O)[nH]c(=S)n2CCc2cc(C)ccc2C)C1,n,x,x,x,x,x
Cc1ccc(Cn2ccc(NC(=O)CCSc3nc(-c4ccco4)cc(C(F)(F)F)n3)n2)cc1,n,n,n,n,n,n
COc1ccc(S(=O)(=O)c2cn(Cc3ccccc3)c3cc(F)c(F)cc3c2=O)cc1,n,x,x,x,x,x
COC(=O)[C@H]1Cc2c([nH]c3ccccc23)[C@H](c2ccccc2)N1,n,n,n,n,n,n
O=C(c1ccc(F)cc1)c1cn(Cc2ccccc2)c2cc3c(cc2c1=O)OCO3,n,x,x,x,x,x
COC(=O)c1ccccc1NC(=O)n1cc(C)cn1,31.6µM,n,n,n,n,n
COC(=O)C(C)Oc1cc(OC(C)C(=O)OC)c2c(C)c(Cl)c(=O)oc2c1 (centres undefined),x,n,n,n,n,n
CN(c1ccc(C(=O)NCCSCc2ccc(Cl)cc2)cc1)S(=O)(=O)c1ccccc1,28µM,n,n,n,n,n
Cc1cn2c(=O)c(S(=O)(=O)NCCc3ccccc3)c(C)nc2s1,28µM,x,x,x,x,x
CCc1ccc2c(CN3CCN(S(=O)(=O)c4cccs4)CC3)cc(=O)oc2c1,32µM,n,n,n,n,n
CCN(CC)c1ccc(SS(=O)(=O)O)cc1,14µM!,n,n,n,u,u
C1=Cc2ccccc2/C1=C(\Cc1ccncc1)Oc1ccncc1,n,x,x,x,x,x
CC(OC(=O)c1cccnc1SCc1cc(=O)n2ccccc2n1)c1ccccn1 (centres undefined),n,n,n,n,n,n
COc1ccc(C(=O)N(Cc2ccc(C(C)C)cc2)C2CCS(=O)(=O)C2)cc1 (centres undefined),n,x,x,x,x,x
COc1ccccc1N1CCN(CCCN2C(=O)C3CCCCN3C2=O)CC1 (centres undefined),n,x,n,x,x,x
CCC1CCCCN1CCCNC(=O)c1ccc2c(=O)n(CCOC)c(=O)[nH]c2c1 (centres undefined),x,n,n,n,n,n
CN(C)CCCNc1nccc(N2CCN(C)CC2)n1,n,x,x,x,x,x
CN(C)S(=O)(=O)N1CCC(Oc2cccc(C(=O)NCCC3=CCCCC3)c2)CC1,25µM,n,n,n,n,n
CCN(CC)c1ccc(C=C(c2nnnn2-c2ccccc2)c2nnnn2-c2ccccc2)cc1,28.2µM,n,n,n,n,n
O=C(Nc1c(C(=O)O)oc2ccccc12)c1ccc(C(F)(F)F)cc1,n,x,x,x,x,x
Cc1ccc2nc(SCc3cccc([N+](=O)[O-])c3)nc(C)c2c1,n,n,n,n,n,n
COc1cccc(CN(C)C(=O)C2CC(=O)N(c3ccc4c(c3)OCCO4)C2)c1 (centres undefined),14µM,n,n,n,n,n
C=CCn1c(COc2cccc3cccnc23)nnc1SCC(=O)O,28.2µM,n,n,n,n,n
